Results on ten compounds are retold here after the supplement of paper PMC8866396.

Structures are written as SMILES. ± gives the standard deviation of the averaged measurements.

One assay relates to IL-6-GFP PC-9GR. The assay can be described thus: cell viability (CCK-8 OD) relative to DMSO control (fraction of control); higher = more viable cells. The conditions noted are these: compound concentration: 10 uM; treatment time: 48 h. In short, it runs like this: (§1)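 PC-9 and PC-9GR lung cancer cells expressing lentiviral IL-6-GFP were plated at 3000 cells/well in 96-well plates and treated for 48 h with each library compound at a final 10 μM. Viability was determined by CCK-8 absorbance as a ratio of each well's optical density to the vehicle control well.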

For another assay, the system named is IL-6-GFP PC-9. The description is as above. The conditions noted are these: compound concentration: 10 uM; treatment time: 48 h. In outline:
as §1

Take `Cl.c1ccc2c(c1)CCCC2C1=NCCN1` (stereo not given) [Tetrahydrozoline HCl]: the results for the cell viability in the assay on IL-6-GFP PC-9GR and in the assay on IL-6-GFP PC-9 were 0.987 ± 0.049 and 1.13 ± 0.15, respectively.

In the case of `CC(C)(C#N)c1cc(Cn2cncn2)cc(C(C)(C)C#N)c1` [Anastrozole], the figures for the cell viability in the assay with IL-6-GFP PC-9GR and in the assay with IL-6-GFP PC-9 were 1.15 ± 0.045 and 1.01 ± 0.078, respectively.

As to `O=C(O)Cc1ccccc1Nc1c(Cl)cccc1Cl` [Diclofenac acid], the values for the cell viability with IL-6-GFP PC-9GR and with IL-6-GFP PC-9 were 1.07 ± 0.24 and 1.12 ± 0.17, respectively.

Consider `Nc1ccn(C2OC(CO)C(O)C2O)c(=O)n1` (stereo not given) [Cytarabine], for which the cell viability worked out at 0.816 ± 0.077 in the assay on IL-6-GFP PC-9GR and 0.7893 ± 0.0033 with IL-6-GFP PC-9.

Consider `CC1CC2C3CCC4=CC(=O)C=CC4(C)C3C(=O)CC2(C)C1(O)C(=O)CO` (stereo not given) [Meprednisone], for which the cell viability stood at 1.25 ± 0.14 in the assay with IL-6-GFP PC-9GR and 1.46 ± 0.35 with IL-6-GFP PC-9.

For `Nc1nc(Cl)nc2c1ncn2C1CC(O)C(CO)O1` (stereo not given) [Cladribine], the cell viability came out at 0.941 ± 0.059 with IL-6-GFP PC-9GR and 0.762 ± 0.076 in the assay on IL-6-GFP PC-9.

Take `Cc1c(-c2ccc(O)cc2)n(Cc2ccc(OCCN3CCCCCC3)cc2)c2ccc(O)cc12.Cl` [Bazedoxifene HCl]: the values for the cell viability in the assay on IL-6-GFP PC-9GR and in the assay on IL-6-GFP PC-9 were 0.539 ± 0.098 and 0.51 ± 0.077, respectively.

As to `CC(=O)O.CCNC(=O)C1CCCN1C(=O)C(CCCNC(=N)N)NC(=O)C(CC(C)C)NC(=O)C(CC(C)C)NC(=O)C(Cc1ccc(O)cc1)NC(=O)C(CO)NC(=O)C(Cc1c[nH]c2ccccc12)NC(=O)C(Cc1c[nH]cn1)NC(=O)C1CCC(=O)N1` (stereo not given) [Leuprolide Acetate], the cell viability with IL-6-GFP PC-9GR was 1.16 ± 0.31; in the assay with IL-6-GFP PC-9, 1.28 ± 0.073.

As for `CC(=O)OC1C(=O)C2(C)C(O)CC3OCC3(OC(C)=O)C2C(OC(=O)c2ccccc2)C2(O)CC(OC(=O)C(O)C(NC(=O)c3ccccc3)c3ccccc3)C(C)=C1C2(C)C` (stereo not given) [Paclitaxel], the cell viability in the assay on IL-6-GFP PC-9GR was found to be 0.576 ± 0.036; in the assay on IL-6-GFP PC-9 it was 0.57 ± 0.026.

In the case of `CNC(=O)c1cc(Oc2ccc(NC(=O)Nc3ccc(Cl)c(C(F)(F)F)c3)c(F)c2)ccn1.O` [Regorafenib Monohydrate], the cell viability with IL-6-GFP PC-9GR stood at 0.659 ± 0.32; in the assay on IL-6-GFP PC-9, 0.21 ± 0.28.
